Compound activity from PubChem.
EP2 antag = blocks the human prostaglandin E2 receptor EP2; actives 0.52% (n = 260,000); inhibition, % at 25 µM; P43116; C6 glioma cells expressing human EP2, cAMP TR-FRET; cells stimulated with saturating PGE2;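 active = percent inhibition above 40 after rounding to a whole number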;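 also: rat C6 glioma host cells with rolipram phosphodiesterase inhibitor present; the protocol text gives 20 µM as final concentration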
Target sequence (P43116 whole entry, looked up): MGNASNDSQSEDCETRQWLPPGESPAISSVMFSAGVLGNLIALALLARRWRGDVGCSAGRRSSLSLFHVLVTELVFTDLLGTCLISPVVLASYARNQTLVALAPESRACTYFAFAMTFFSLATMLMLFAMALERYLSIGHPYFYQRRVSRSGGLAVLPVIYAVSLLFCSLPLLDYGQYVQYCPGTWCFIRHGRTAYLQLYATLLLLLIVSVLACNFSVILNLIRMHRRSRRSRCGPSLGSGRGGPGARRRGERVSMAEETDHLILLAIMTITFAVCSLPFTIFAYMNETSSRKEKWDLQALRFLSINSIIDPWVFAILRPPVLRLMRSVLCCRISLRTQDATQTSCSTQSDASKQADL
KCC2 mod = modulates chloride dependent transport by human KCC2. actives 2.2% (n = 190,000). KCC2 cells, thallium flux FluoZin-2 fluorescence. B-score of Tl+ flux slope (higher = more flux/activation; lower = inhibition) at 10 µM. Q9H2X9;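 active = thallium flux slope and its plate-corrected score both differing from the plate sample mean at a set confidence after two filtering rounds, in either direction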;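 also: slope of fluorescence scaled to starting intensity during 10 to 20 s after thallium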
EP2 mod = modulates human prostaglandin E2 receptor EP2 signaling. actives 0.83% (n = 260,000). induction, % at 25 µM. EP2-expressing cells, cAMP HTRF FRET, PGE2 co-stimulation;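 active = compounds whose cAMP rise, as percent of the full-agonist control response, exceeds 60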;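 also: rat C6 glioma line stably carrying human EP2 under a CMV promoter; the protocol text gives 20 µM as final concentration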
S1P3 antagonist = S1P3 (human) receptor antagonism. inhibition, % at 4.98 µM. CHO S1P3 NFAT-BLA reporter, FRET fluorescence, antagonist mode. Q99500. actives 0.27% (n = 170,000). AID 485;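 active = inhibition above the plate cutoff, the mean inhibition of test wells on that plate plus 3 SD, cut at about 28% in these data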;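 also: cells challenged with S1P at its EC80 of 0.8 µM; blue over green emission ratio from cleaved BLA substrate after 4 h stimulation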
Target sequence (Q99500 whole entry, looked up): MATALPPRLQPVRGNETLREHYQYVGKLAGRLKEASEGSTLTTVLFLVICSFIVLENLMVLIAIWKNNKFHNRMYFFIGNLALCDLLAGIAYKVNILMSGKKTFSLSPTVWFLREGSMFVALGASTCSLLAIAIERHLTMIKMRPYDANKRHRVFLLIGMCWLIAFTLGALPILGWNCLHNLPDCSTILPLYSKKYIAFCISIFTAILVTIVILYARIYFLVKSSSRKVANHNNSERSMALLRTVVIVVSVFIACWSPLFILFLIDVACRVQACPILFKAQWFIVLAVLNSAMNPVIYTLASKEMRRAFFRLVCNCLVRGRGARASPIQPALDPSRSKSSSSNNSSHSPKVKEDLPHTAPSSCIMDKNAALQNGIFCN
KCC2 secondary = KCC2 (human) modulation, secondary assay; shares compounds with KCC2 mod; HEK293-KCC2, thallium flux, FluoZin2 fluorescence; stronger effect = higher value; normalised thallium flux (F/F0 slope) at 10 µM; actives 15% (n = 3,700);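 active = thallium flux slope above the same plate's solvent-only control mean plus 3 SD; inconclusive = the two replicate wells disagree; inactive = no significant difference from solvent-only control wells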
KCC2 bumet counter = bumetanide-insensitive thallium flux in KCC2 cells with ouabain, counter-screen. shares compounds with KCC2 mod. HEK293-KCC2 + bumetanide/ouabain, thallium flux FluoZin2; stronger effect = higher value. normalized thallium flux at 10 µM. actives 49% (n = 3,700);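 active = thallium entry rate above the same plate's blocked-transporter control wells by more than 3 SD; inconclusive = the two repeat wells disagree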;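 also: raw slope of fluorescence over initial fluorescence between 10 and 20 s after thallium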
KCC2 sec2 = confirmation of human KCC2 transport modulators; shares compounds with KCC2 mod; HEK293-KCC2, thallium flux FluoZin2 fluorescence; actives lie on both sides; F/F0 rise rate, 10–20 s post-thallium; normalized thallium flux at 10 µM; actives 23% (n = 3,700);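 active = thallium flux slope more than 3 SD above or below the plate's solvent-only control mean, mostly below; inconclusive = the two repeat wells disagreed; inactive = no significant shift from solvent-only controls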
HEK293 Tl flux = acts in parental HEK cells, KCC2 counter-screen. AID 1716. actives 46% (n = 3,700). shares compounds with KCC2 mod. HEK293 parental cells, thallium flux FluoZin2, ouabain; baseline-ratio fluorescence slope, 10–20 s after thallium. thallium flux rate (normalised fluorescence) at 10 µM;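 active = thallium flux rate significantly above the same plate's solvent-only control wells, beyond their mean plus 3 SD; inconclusive = the two replicate wells gave conflicting results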
KCC2 retest ouab = KCC2 (human) modulation, ouabain retest | raw Tl+ flux slope (below DMSO = inhibition, above = activation) at 10 µM | HEK293-KCC2, thallium flux FluoZin2 fluorescence; bidirectional: low = inhibitor, high = activator | actives 48% (n = 3,700) | shares compounds with KCC2 mod | AID 1717;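 active = thallium flux slope beyond 3 SD from same-plate DMSO control mean in most replicates, usually higher, sometimes lower; inconclusive = repeat tests gave conflicting results; inactive = no significant difference from controls in most replicates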;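 also: slope of initial-normalized fluorescence between seconds 10 and 20 after thallium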
HEK counter2 = acts in parental HEK cells, second KCC2 counter-screen; shares compounds with KCC2 mod; HEK293 parental, thallium flux FluoZin-2 fluorescence slope; thallium flux slope at 10 µM; actives 33% (n = 3,700); AID 1718;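 active = thallium flux slope above the same plate's solvent-control mean plus 3 SD in both duplicate wells; inconclusive = duplicate wells that disagreed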;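 also: run without ouabain in cells lacking the KCC2 cotransporter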
Each line names hits and unclear results; the compound was inactive in the other large screens (follow-up assays come after a bar, where shown). Most compounds without a hit are left out; they make up all but 3.1% or so of the library.

O=C(Cn1nc(C(F)(F)F)c2c1CCC2)N1CCN(c2ccccc2)CC1	none (no result: KCC2 mod) | KCC2 secondary inactive | KCC2 bumet counter inactive | KCC2 sec2 inactive | HEK293 Tl flux inactive | KCC2 retest ouab 0.016 | HEK counter2 inactive
CCN(CC)CCCNC(=S)N(CCN(C)C)Cc1cc2c(C)cc(C)cc2[nH]c1=O	none (no result: KCC2 mod, S1P3 antagonist)
COc1ccc(OC)c2sc(NNC(=O)COc3ccccc3)nc12	KCC2 mod 3.44 | KCC2 secondary inactive | KCC2 bumet counter 0.0117 | KCC2 sec2 inactive | HEK293 Tl flux 0.0112 | KCC2 retest ouab inconclusive | HEK counter2 0.0128
COc1ccccc1-c1ccc(SCC(=O)NCc2ccc3c(c2)OCO3)nn1	none
O=C(NC1CCCCC1)c1sc(=S)n2c1[nH]c(=O)c1ccccc12	KCC2 mod 8.7 | KCC2 secondary inactive | KCC2 bumet counter 0.0333 | KCC2 sec2 0.0407 | HEK293 Tl flux 0.0255 | KCC2 retest ouab 0.0348 | HEK counter2 0.0274
O=C(NC1CCCCC1)N1CCCC(c2nc3c(nnn3Cc3ccccc3Cl)c(=O)[nH]2)C1 (configuration not stated)	none (no result: KCC2 mod, S1P3 antagonist)
NS(=O)(=O)c1ccc2c(c1)C1C=CCC1C(C1CC=CCC1)N2 (configuration not stated)	KCC2 mod 4.7 (no result: S1P3 antagonist) | KCC2 secondary inactive | KCC2 bumet counter inactive | KCC2 sec2 inactive | HEK293 Tl flux inactive | KCC2 retest ouab inactive | HEK counter2 inactive
CCC1CCCCN1C(=O)c1sc2nc(C)cc(C)c2c1N (configuration not stated)	none (no result: KCC2 mod, S1P3 antagonist)
COc1ccc(CN(Cc2cc3cc(OC)ccc3[nH]c2=O)Cc2nnnn2C(C)(C)C)cc1	none (no result: KCC2 mod, S1P3 antagonist)
O=C(O)/C=C/c1ccc(S(=O)(=O)NCc2cccnc2)cc1	KCC2 mod 3.84 | KCC2 secondary inactive | KCC2 bumet counter inactive | KCC2 sec2 inactive | HEK293 Tl flux inactive | KCC2 retest ouab inactive | HEK counter2 inactive
COc1ccc(CCn2c(C)cc(C(=O)CSc3nc(N)cc(=O)[nH]3)c2C)cc1	none (no result: S1P3 antagonist)
CCc1nnc(NC(=O)c2c(C)cc(C)cc2C)s1	none (no result: KCC2 mod, S1P3 antagonist)
O=C(Oc1c(-c2ccccc2)c(=O)n2c3c(cccc13)CC2)c1ccccc1	KCC2 mod -4.38 | KCC2 secondary inactive | KCC2 bumet counter inactive | KCC2 sec2 inactive | HEK293 Tl flux 0.00537 | KCC2 retest ouab 0.0132 | HEK counter2 0.00724
CN1CCN(C(=S)NC(=O)c2ccc(-c3ccccc3)cc2)CC1	KCC2 mod 27 | KCC2 secondary 0.03 | KCC2 bumet counter 0.065 | KCC2 sec2 inconclusive | HEK293 Tl flux 0.034 | KCC2 retest ouab 0.036 | HEK counter2 0.038
O=C(C1CCCN(S(=O)(=O)c2cccs2)C1)N1CCc2ccccc2C1 (configuration not stated)	KCC2 mod -3 | KCC2 secondary inactive | KCC2 bumet counter inactive | KCC2 sec2 inactive | HEK293 Tl flux inactive | KCC2 retest ouab 0.016 | HEK counter2 inactive
COc1ccccc1N1CCN(C(=O)Cn2nc(C(F)(F)F)c3c2CCCC3)CC1	none (no result: KCC2 mod, S1P3 antagonist)
Cc1ccc(Nc2nnc(SC/C(O)=C(\C#N)c3nc4ccccc4[nH]3)s2)c(C)c1	KCC2 mod -4.2 | KCC2 secondary inconclusive | KCC2 bumet counter inactive | KCC2 sec2 inconclusive | HEK293 Tl flux inconclusive | KCC2 retest ouab 0.014 | HEK counter2 0.012
CC(C)CCNC(=O)[C@H](CSCc1ccccc1)N1Cc2ccccc2C1=O	KCC2 mod -4.21 | KCC2 secondary 0.00583 | KCC2 bumet counter inactive | KCC2 sec2 inconclusive | HEK293 Tl flux inconclusive | KCC2 retest ouab 0.0143 | HEK counter2 inactive
Cc1cccc(C(=O)Nc2nnc(-c3ccncc3)o2)c1	none
Cc1cccc(-c2nc(CS(=O)CC(=O)N3CCc4ccccc4C3)c(C)o2)c1 (configuration not stated)	none (no result: KCC2 mod) | KCC2 secondary inactive | KCC2 bumet counter inactive | KCC2 sec2 inconclusive | HEK293 Tl flux inactive | KCC2 retest ouab inconclusive | HEK counter2 inactive
CS(=O)(=O)N(CC(=O)N1CCN(c2ccccc2)CC1)c1cccc(Br)c1	none (no result: KCC2 mod, S1P3 antagonist) | KCC2 secondary inactive | KCC2 bumet counter inactive | KCC2 sec2 0.023 | HEK293 Tl flux inactive | KCC2 retest ouab 0.015 | HEK counter2 inactive
O=C(C1CCCN(S(=O)(=O)c2cccc3nonc23)C1)N1CCC(Cc2ccccc2)CC1 (configuration not stated)	none (no result: KCC2 mod, S1P3 antagonist) | KCC2 secondary inactive | KCC2 bumet counter inconclusive | KCC2 sec2 0.024 | HEK293 Tl flux inactive | KCC2 retest ouab inconclusive | HEK counter2 inactive
c1ccc(-c2c3c(cc4ccccc24)C[N+]2(CCCCC2)C3)cc1	none (no result: KCC2 mod, S1P3 antagonist)
CCCCn1c(-c2csc3ccccc23)n[nH]c1=S	KCC2 mod 4.75 (no result: EP2 antag, S1P3 antagonist) | KCC2 secondary inactive | KCC2 bumet counter 0.0229 | KCC2 sec2 inconclusive | HEK293 Tl flux 0.0204 | KCC2 retest ouab 0.0276 | HEK counter2 0.0227
Cc1ccc(N=Nc2ccc(O)c3ncccc23)cc1C	KCC2 mod 8.2 | KCC2 secondary inactive | KCC2 bumet counter 0.0077 | KCC2 sec2 inactive | HEK293 Tl flux 0.014 | KCC2 retest ouab inactive | HEK counter2 inconclusive
COc1ccc(-n2c(SCC(=O)O)nc3sc4c(c3c2=O)CCC4)cc1	none
CCOC(=O)c1c(-c2ccccc2)csc1NC(=O)CCN1C(=O)c2ccccc2C1=O	none
O=C(CN(c1ccc2c(c1)OCCO2)S(=O)(=O)c1ccccc1)NCc1ccc(Cl)cc1	none
CN1/C(=C/C(=O)c2nc(S(C)(=O)=O)ncc2Cl)C(C)(C)c2ccccc21	KCC2 mod -7.22 | KCC2 secondary inactive | KCC2 bumet counter inconclusive | KCC2 sec2 0.0223 | HEK293 Tl flux inconclusive | KCC2 retest ouab 0.0127 | HEK counter2 inactive
COc1ccccc1NC(=O)Nc1nnc(-c2ccco2)s1	none (no result: EP2 antag, S1P3 antagonist)
O=C(CSc1nnc2c(n1)[nH]c1ccc(F)cc12)Nc1ccccc1Oc1ccccc1	none (no result: KCC2 mod, S1P3 antagonist)
COc1cc(C2C(C#N)=C(N)OC3=C2C(=O)CCC3)ccc1OCc1c(C)cc(C)cc1C (configuration not stated)	none (no result: KCC2 mod, S1P3 antagonist)
NS(=O)(=O)c1ccc(CCn2c(=S)[nH]c3ccc(F)cc3c2=O)cc1	KCC2 mod 3.14 | KCC2 secondary inconclusive | KCC2 bumet counter inactive | KCC2 sec2 inactive | HEK293 Tl flux 0.00926 | KCC2 retest ouab inactive | HEK counter2 0.0111
CCn1c(=O)c(C(=O)NCCCl)c(O)c2ccccc21	none (no result: KCC2 mod, S1P3 antagonist)
